Data reported in PubChem BioAssay (NCI).
This is part of a sample that, as a whole, favours compounds with a hit. Of some 79,000 tested, about 15% had one in any assay. Activity calls are given as the source filed them. Cut-off read from the data, not from the text of the source: active = growth inhibition above about 70%; inactive = the rest.

Legend:
[1] = NCI Yeast Anticancer Drug Screen. Data for the wt1 strain (AID 149);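 note: 0% = growth of vehicle-treated wt1 cultures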; settings: S. cerevisiae wt1 strain (SPY 50644) growth inhibition, stronger effect = higher value
In short: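 Yeast wt1 strain exposed to compounds; growth inhibition measured relative to vehicle-treated controls.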

[2] = NCI Yeast Anticancer Drug Screen. Data for the rad50EPP+ strain (AID 151);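 note: 0% = growth of vehicle-treated control cultures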; settings: S. cerevisiae rad50 mutant strain, stronger effect = higher value
In short: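 Read-out is yeast growth inhibition relative to vehicle; cells used were the rad50EPP+ strain.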

[3] = NCI Yeast Anticancer Drug Screen. Data for the mgt1 strain (AID 153); settings: S. cerevisiae mgt1 mutant growth inhibition, stronger effect = higher value
In short: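 Measured: inhibition of mgt1 yeast growth by compound, normalized to vehicle-treated cultures.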

[4] = NCI Yeast Anticancer Drug Screen. Data for the rad50 strain (AID 155);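 note: 0% = growth of vehicle-only cultures of the same strain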; settings: S. cerevisiae rad50 strain growth inhibition, stronger effect = higher value
In short: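 Yeast carrying a defined DNA repair defect were exposed to test compounds, and growth was compared with vehicle-treated controls to give percent inhibition.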

[5] = NCI Yeast Anticancer Drug Screen. Data for the mec2-1 strain (AID 157); settings: S. cerevisiae mec2-1 strain, stronger effect = higher value
In short: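 Using mec2-1 yeast: add compound, measure growth, express inhibition versus vehicle-treated cultures.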

[6] = NCI Yeast Anticancer Drug Screen. Data for the rad14 strain (AID 159);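 note: 0% = growth of vehicle-treated control cultures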; settings: S. cerevisiae rad14 strain growth inhibition, stronger effect = higher value
In short: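 Yeast cells carrying a defined DNA-repair defect were exposed to compounds, and growth inhibition was calculated relative to vehicle-treated control cultures.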

[7] = NCI Yeast Anticancer Drug Screen. Data for the sgs1 mgt1 strain (AID 161);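 note: 0% = growth of cultures given vehicle only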; settings: S. cerevisiae sgs1 mgt1 strain, stronger effect = higher value
In short: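 Compounds are added to genetically altered yeast, and growth is compared with cultures given vehicle alone to give percent inhibition.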

[8] = NCI Yeast Anticancer Drug Screen. Data for the CLN2oe strain (AID 163);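 note: 0% = growth of vehicle-only control cultures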; settings: S. cerevisiae CLN2oe strain, stronger effect = higher value
In short: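 Whole-cell yeast growth assay. A strain engineered for altered cell-cycle control received compound, and inhibition relative to vehicle-treated cultures was recorded.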

[9] = NCI Yeast Anticancer Drug Screen. Data for the bub3 strain (AID 167); settings: S. cerevisiae bub3 mutant strain, stronger effect = higher value
In short: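 Compounds were applied to a genetically altered yeast strain carrying a cell-cycle control defect. Growth inhibition was scored against vehicle-treated controls.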

[10] = NCI Yeast Anticancer Drug Screen. Data for the wt2 strain (AID 169);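 note: 0% = growth of vehicle-treated yeast cultures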; settings: S. cerevisiae wt2 strain growth inhibition, stronger effect = higher value
In short: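 Treated yeast vs. vehicle-treated yeast: growth inhibition determined.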

[11] = NCI Yeast Anticancer Drug Screen. Data for the mlh1 strain (AID 171);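 note: 0% = growth of vehicle-treated control cultures of the same strain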; settings: S. cerevisiae mlh1 strain growth inhibition, stronger effect = higher value
In short: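 A yeast strain with a defined genetic lesion serves as the test organism. Cultures receive compound or vehicle, and growth is measured.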

[12] = NCI Yeast Anticancer Drug Screen. Data for the sgs1 strain (AID 173);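 note: 0% = growth of vehicle-only control cultures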; settings: S. cerevisiae sgs1 mutant, stronger effect = higher value
In short: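 A genetically defined yeast mutant is incubated with the test compound, and its growth is compared to that of the same strain given vehicle.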

[13] = NCI Yeast Anticancer Drug Screen. Data for the mlh1 rad18 strain (AID 175); settings: S. cerevisiae mlh1 rad18 strain growth inhibition, stronger effect = higher value
In short: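 Steps: expose repair-defective yeast to compound; measure growth; express inhibition against vehicle-treated controls.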

[14] = NCI Yeast Anticancer Drug Screen. Data for the rad18 strain (AID 177); settings: S. cerevisiae rad18 mutant growth inhibition, stronger effect = higher value
In short: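 Measured value is growth inhibition of a yeast strain bearing a DNA repair alteration, referenced to vehicle-treated cells.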

[15] = NCI Yeast Anticancer Drug Screen. Data for the cln2 rad14 strain (AID 165);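 note: 0% = growth equal to vehicle treated cultures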; settings: S. cerevisiae cln2 rad14 strain, stronger effect = higher value
In short: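 Yeast strain cln2 rad14, bearing defects in cell cycle control and DNA repair, serves as the test system; values reflect growth inhibition compared with vehicle.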

[16] = at 5.0 µM (retest, dose inferred, filed as 0.5)
[17] = at 50.0 µM (retest, dose inferred, filed as 5.0)

Measured: growth inhibition

O=C(Nn1c(-c2ccccc2)nc2ccccc2c1=O)c1ccc(Cl)cc1
active: [1]; at 100.0 µM 96% | [3]; at 100.0 µM 94% | [4]; at 33.0 µM 70% | [4]; at 100.0 µM 95% | [5]; at 100.0 µM 93% | [6]; at 33.0 µM 76% | [6]; at 100.0 µM 91% | [8]; at 100.0 µM 94% | [9]; at 11.0 µM 72% | [9]; at 33.0 µM 93% | [9]; at 100.0 µM 95% | [10]; at 100.0 µM 95% | [11]; at 100.0 µM 95% | [12]; at 33.0 µM 78% | [12]; at 100.0 µM 96% | [13]; at 50.0 µM 71.9% | [14]; at 33.0 µM 70% | [14]; at 100.0 µM 95%
inactive: [1]; at 1.2 µM 23% | [1]; at 3.7 µM 15% | [1]; at 11.0 µM 17% | [1]; at 33.0 µM 54% | [2]; at 1.2 µM -1% | [2]; at 3.7 µM -11% | [2]; at 11.0 µM -2% | [2]; at 33.0 µM 16% | [2]; at 100.0 µM 27% | [3]; at 1.2 µM -4% | [3]; at 3.7 µM -19% | [3]; at 11.0 µM -17% | [3]; at 33.0 µM 50% | [4]; at 1.2 µM 26% | [4]; at 3.7 µM 9% | [4]; [16] -24% | [4]; at 11.0 µM 31% | [4]; [17] 68% | [4]; at 50.0 µM 66.5% | [5]; at 1.2 µM -15% | [5]; at 3.7 µM -24% | [5]; [16] -3% | [5]; at 11.0 µM -1% | [5]; at 33.0 µM 28% | [5]; [17] 9% | [5]; at 50.0 µM 36.4% | [6]; at 1.2 µM -11% | [6]; at 3.7 µM -5% | [6]; at 11.0 µM -15% | [7]; [16] 0% | [7]; [17] 24% | [7]; at 50.0 µM 56.5% | [8]; at 1.2 µM 12% | [8]; at 3.7 µM -8% | [8]; at 11.0 µM -23% | [8]; at 33.0 µM 12% | [9]; at 1.2 µM 43% | [9]; at 3.7 µM 52% | [9]; [16] -19% | [9]; [17] 68% | [9]; at 50.0 µM 68.7% | [10]; at 1.2 µM 5% | [10]; at 3.7 µM 6% | [10]; at 11.0 µM 5% | [10]; at 33.0 µM 51% | [11]; at 1.2 µM 5% | [11]; at 3.7 µM 1% | [11]; at 11.0 µM 26% | [11]; at 33.0 µM 69% | [12]; at 1.2 µM 23% | [12]; at 3.7 µM 19% | [12]; at 11.0 µM 33% | [13]; [16] -46% | [13]; [17] 68% | [14]; at 1.2 µM -2% | [14]; at 3.7 µM -2% | [14]; at 11.0 µM 13%

CCOc1nc(OCC)nc(-c2cccn2-c2ccccc2)n1
active: [1]; at 100.0 µM 94% | [3]; at 100.0 µM 96% | [4]; [16] 85% | [4]; [17] 100% | [4]; at 50.0 µM 70.3% | [4]; at 100.0 µM 92% | [5]; [16] 93% | [5]; [17] 100% | [5]; at 100.0 µM 93% | [6]; at 100.0 µM 90% | [7]; [17] 74% | [8]; at 100.0 µM 91% | [15]; [17] 83% | [9]; [17] 87% | [9]; at 100.0 µM 94% | [10]; at 100.0 µM 95% | [11]; at 100.0 µM 89% | [12]; at 100.0 µM 95% | [13]; [16] 86% | [13]; [17] 100% | [13]; at 50.0 µM 80.2% | [14]; at 100.0 µM 93%
inactive: [1]; at 1.2 µM -19% | [1]; at 3.7 µM -22% | [1]; at 11.0 µM -13% | [1]; at 33.0 µM -11% | [2]; at 1.2 µM 1% | [2]; at 3.7 µM 5% | [2]; at 11.0 µM 23% | [2]; at 33.0 µM 12% | [2]; at 100.0 µM 40% | [3]; at 1.2 µM 1% | [3]; at 3.7 µM 8% | [3]; at 11.0 µM 6% | [3]; at 33.0 µM 25% | [4]; at 1.2 µM 7% | [4]; at 3.7 µM 40% | [4]; at 11.0 µM 35% | [4]; at 33.0 µM 26% | [5]; at 1.2 µM -4% | [5]; at 3.7 µM 9% | [5]; at 11.0 µM -6% | [5]; at 33.0 µM 12% | [5]; at 50.0 µM 59.7% | [6]; at 1.2 µM -11% | [6]; at 3.7 µM -8% | [6]; at 11.0 µM -1% | [6]; at 33.0 µM 13% | [7]; [16] -13% | [8]; at 1.2 µM -2% | [8]; at 3.7 µM 0% | [8]; at 11.0 µM 11% | [8]; at 33.0 µM 6% | [15]; [16] 55% | [9]; at 1.2 µM 19% | [9]; at 3.7 µM 36% | [9]; [16] 14% | [9]; at 11.0 µM 32% | [9]; at 33.0 µM 43% | [10]; at 1.2 µM -3% | [10]; at 3.7 µM 8% | [10]; at 11.0 µM 1% | [10]; at 33.0 µM 38% | [11]; at 1.2 µM -25% | [11]; at 3.7 µM -6% | [11]; at 11.0 µM -12% | [11]; at 33.0 µM 2% | [12]; at 1.2 µM 16% | [12]; at 3.7 µM 15% | [12]; at 11.0 µM 14% | [12]; at 33.0 µM 43% | [14]; at 1.2 µM -4% | [14]; at 3.7 µM 15% | [14]; at 11.0 µM 19% | [14]; at 33.0 µM 19%
